Experimental data published in PubChem BioAssay (NCATS).
Inconclusive results are not listed. Calls of active or inactive are those of the source. Unless noted, calls follow the shape of the dose curve; as a rule, active = well fitted curve in the direction sought with a large enough effect; inconclusive = small, poorly fitted or top-dose-only effect, or another doubt; inactive = no such curve, though single readings can be large; an effect the other way counts as inactive or inconclusive.

What was measured:
[1] = target: Lysosomal acid glucosylceramidase (Homo sapiens) (UniProt P04062); assay: Glucocerebrosidase-p2 (AID 348; in the data active = potency below about 10 µM; also: potency is read from the fitted curve at half-maximal effect); settings: purified GBA, blue fluorogenic substrate, 40 min
Lysosomal acid glucosylceramidase (Homo sapiens), sequence (P04062 whole entry, looked up): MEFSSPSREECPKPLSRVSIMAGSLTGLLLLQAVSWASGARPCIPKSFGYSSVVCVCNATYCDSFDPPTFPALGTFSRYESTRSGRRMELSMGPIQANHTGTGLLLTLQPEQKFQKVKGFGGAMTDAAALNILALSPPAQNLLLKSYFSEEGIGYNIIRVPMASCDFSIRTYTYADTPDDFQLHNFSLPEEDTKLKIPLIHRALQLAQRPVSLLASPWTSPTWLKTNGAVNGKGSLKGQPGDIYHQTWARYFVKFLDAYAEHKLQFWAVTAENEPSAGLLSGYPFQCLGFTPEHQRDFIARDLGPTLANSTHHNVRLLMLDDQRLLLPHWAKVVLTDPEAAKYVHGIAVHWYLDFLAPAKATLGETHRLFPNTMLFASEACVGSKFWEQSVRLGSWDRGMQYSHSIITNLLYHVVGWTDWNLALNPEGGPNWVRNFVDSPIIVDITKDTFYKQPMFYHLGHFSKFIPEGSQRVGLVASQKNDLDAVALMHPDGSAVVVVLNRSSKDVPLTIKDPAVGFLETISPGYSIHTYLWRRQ
In short: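 Compounds titrated from 0.6 nM upwards against 0.2 nM enzyme in pH 5.9 citric acid/KH2PO4, taurocholate, tween-20; blue fluorogenic substrate 80 uM, 40 min room temperature, stopped and read Ex 365/Em 440 for AC50.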

[2] = AP1 Signaling Pathway (AID 357; active = well fitted curve in either direction with a large enough effect, not every such curve was filed as active;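 also: ME-180 reporter cells stimulated with EGF at its EC50 level; % is scaled to controls: 0 for no effect and ±100 for the full control effect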); settings: ME-180 AP-1-bla reporter, EGF-induced, beta-lactamase ratio, 5 h; at 7.69 µM (top of the series) unless noted
In short: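 In this screen, ME-180 cells in Opti-MEM with 0.5% dialyzed FBS received EC50 EGF and compound titrations for 5 h. AP-1 reporter beta-lactamase was detected via CCF4 ratio, giving AC50 for positive and negative modulators.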

[3] = target: Cytochrome P450 1A2 (Homo sapiens) (UniProt P05177); assay: p450-cyp1a2 (AID 410; calls by dose curve; also: potency is read from the fitted curve at half-maximal effect); settings: recombinant CYP1A2, luciferin-ME demethylation, luminescence; series mostly up to 57 µM
Cytochrome P450 1A2 (Homo sapiens), sequence (P05177 whole entry, looked up): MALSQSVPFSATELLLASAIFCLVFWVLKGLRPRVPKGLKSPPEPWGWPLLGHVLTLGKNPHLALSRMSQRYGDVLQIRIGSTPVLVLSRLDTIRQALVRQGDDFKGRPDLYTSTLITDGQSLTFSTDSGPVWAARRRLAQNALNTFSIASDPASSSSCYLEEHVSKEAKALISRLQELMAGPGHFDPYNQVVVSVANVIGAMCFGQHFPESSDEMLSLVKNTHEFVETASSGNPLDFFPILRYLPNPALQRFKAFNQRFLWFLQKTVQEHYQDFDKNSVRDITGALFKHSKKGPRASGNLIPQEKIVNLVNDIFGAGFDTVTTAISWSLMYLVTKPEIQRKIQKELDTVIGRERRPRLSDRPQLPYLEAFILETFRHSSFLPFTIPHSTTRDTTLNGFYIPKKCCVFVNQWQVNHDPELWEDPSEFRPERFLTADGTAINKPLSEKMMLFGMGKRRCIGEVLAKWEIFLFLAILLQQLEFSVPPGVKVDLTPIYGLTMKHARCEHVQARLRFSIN
In short: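 Human CYP1A2 (20nM) demethylated Luciferin-ME at its Km (100uM) in 100mM KPO4. After 10 min compound preincubation, NADPH regeneration ran the reaction 60 min at room temperature. Luciferin was read by luminescence, normalized to 57 uM furafylline.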

[4] = NFAT Signaling Pathway (AID 444; active = well fitted curve in either direction with a large enough effect, not every such curve was filed as active;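 also: carbachol stimulus at about its EC50 of 1 µM final; % is scaled to controls: 0 for no effect and ±100 for the full control effect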); settings: Jurkat NFAT-bla M1, carbachol, beta-lactamase ratio, 5 h; at 7.69 µM (top of the series) unless noted
In short: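 Jurkat cells with NFAT-driven β-lactamase reporter and co-expressed M1 receptor, stimulated with carbachol (final 1 uM, ~EC50), compound titration, 5 h at 37 °C. CCF4 loaded 1 h at RT; 460/530 nm ratio gave %activity and AC50.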

[5] = Stat Signaling Pathway (AID 446; active = well fitted curve in either direction with a large enough effect, not every such curve was filed as active;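 also: ME-180 cervical cancer cells given 40 pM IL-6 alongside compound; SIE-controlled beta-lactamase reporter measured as 460/530 nm FRET emission ratio; % is scaled to controls: 0 for no effect and ±100 for the full control effect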); settings: ME-180 SIE beta-lactamase reporter, IL-6 stimulated, 5 h; at 7.69 µM (top of the series) unless noted
In short: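 IL-6/STAT signaling read in ME-180 cells via an SIE beta-lactamase reporter. Stimulus was 40 pM IL-6 (its AC50) for 5 hrs, so both activation and inhibition register.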

[6] = target: Glucocorticoid receptor (Homo sapiens) (UniProt P04150); assay: GR-GFP Redistribution (AID 450;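 active = compounds whose dose series gives a full or clear partial fitted curve of increased nuclear translocation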; also: potency is read from the fitted curve at half-maximal effect); settings: U2OS GR-GFP nuclear translocation, laser cytometry, 2 h
Glucocorticoid receptor (Homo sapiens), sequence (P04150 whole entry, looked up, the tested form may be a part): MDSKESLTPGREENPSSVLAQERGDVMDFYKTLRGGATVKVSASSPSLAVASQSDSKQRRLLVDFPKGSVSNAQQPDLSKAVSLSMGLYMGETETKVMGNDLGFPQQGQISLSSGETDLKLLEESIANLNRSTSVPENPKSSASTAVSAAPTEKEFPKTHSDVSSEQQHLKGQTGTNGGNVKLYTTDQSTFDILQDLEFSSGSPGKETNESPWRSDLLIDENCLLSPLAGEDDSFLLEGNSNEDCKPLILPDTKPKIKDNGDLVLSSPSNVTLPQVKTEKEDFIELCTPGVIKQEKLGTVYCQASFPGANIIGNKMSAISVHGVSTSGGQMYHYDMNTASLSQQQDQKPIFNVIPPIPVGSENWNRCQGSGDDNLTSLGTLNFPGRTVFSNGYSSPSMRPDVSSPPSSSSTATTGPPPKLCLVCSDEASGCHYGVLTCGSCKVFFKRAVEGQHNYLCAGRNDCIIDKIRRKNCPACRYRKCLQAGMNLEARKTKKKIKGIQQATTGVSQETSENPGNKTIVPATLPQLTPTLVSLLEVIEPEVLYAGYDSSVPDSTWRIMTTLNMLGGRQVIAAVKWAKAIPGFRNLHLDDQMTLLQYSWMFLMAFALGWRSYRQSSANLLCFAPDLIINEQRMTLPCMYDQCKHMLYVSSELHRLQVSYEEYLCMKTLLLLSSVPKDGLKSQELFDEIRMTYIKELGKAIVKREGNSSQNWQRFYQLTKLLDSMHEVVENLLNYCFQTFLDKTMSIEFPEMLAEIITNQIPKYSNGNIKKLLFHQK

[7] = target: Glucocorticoid receptor (Homo sapiens) (UniProt P04150); assay: GR-EFC Redistribution (AID 451; calls by dose curve; also: potency is read from the fitted curve at half-maximal effect); settings: CHO-K1 GR-EFC translocation, beta-gal luminescence, 2 h
In short: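 CHO-K1 cells expressing nuclear EA and GR-ED fragments of b-gal; compounds titrated up to 46 uM final, 2 h at 37 C. GR nuclear translocation read as complemented b-gal luminescence after 1 h RT detection.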

[8] = target: Mitogen-activated protein kinase 10 (Mus musculus) (UniProt Q61831); assay: JNK3 AlphaScreen Assay (AID 530; active = well fitted curve in either direction with a large enough effect, not every such curve was filed as active;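 also: kinase came from lysate of stimulated human HepG2 cells; signal reports phosphorylation of biotinylated GST-cJun 1-79 at Ser73 with 10 µM ATP; % is scaled to controls: 0 for no effect and ±100 for the full control effect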); settings: JNK3 lysate, c-Jun phosphorylation; series mostly up to 57.1 µM
In short: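 qHTS format: compounds tested as titrations against IL-1beta/TNF-alpha-activated HepG2 lysate JNK3 with biotin-GST-cJun substrate and 10 uM ATP at room temperature. Loss of anti-phospho-cJun AlphaScreen signal indicates inhibition.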

[9] = target: 3',5'-cyclic-AMP phosphodiesterase 4B (Homo sapiens) (UniProt Q07343); assay: qHTS Assay for Inhibitors of PDE-IV (AID 607; active = well fitted activation curve with a large enough effect in the main read-out, with a control signal flat, not every such curve was filed as active; also: % of control where 0% means no effect); settings: HEK293 ACTOne CNG channel cells, membrane potential fluorescence; series mostly up to 22.9 µM
3',5'-cyclic-AMP phosphodiesterase 4B (Homo sapiens), sequence (Q07343 whole entry, looked up): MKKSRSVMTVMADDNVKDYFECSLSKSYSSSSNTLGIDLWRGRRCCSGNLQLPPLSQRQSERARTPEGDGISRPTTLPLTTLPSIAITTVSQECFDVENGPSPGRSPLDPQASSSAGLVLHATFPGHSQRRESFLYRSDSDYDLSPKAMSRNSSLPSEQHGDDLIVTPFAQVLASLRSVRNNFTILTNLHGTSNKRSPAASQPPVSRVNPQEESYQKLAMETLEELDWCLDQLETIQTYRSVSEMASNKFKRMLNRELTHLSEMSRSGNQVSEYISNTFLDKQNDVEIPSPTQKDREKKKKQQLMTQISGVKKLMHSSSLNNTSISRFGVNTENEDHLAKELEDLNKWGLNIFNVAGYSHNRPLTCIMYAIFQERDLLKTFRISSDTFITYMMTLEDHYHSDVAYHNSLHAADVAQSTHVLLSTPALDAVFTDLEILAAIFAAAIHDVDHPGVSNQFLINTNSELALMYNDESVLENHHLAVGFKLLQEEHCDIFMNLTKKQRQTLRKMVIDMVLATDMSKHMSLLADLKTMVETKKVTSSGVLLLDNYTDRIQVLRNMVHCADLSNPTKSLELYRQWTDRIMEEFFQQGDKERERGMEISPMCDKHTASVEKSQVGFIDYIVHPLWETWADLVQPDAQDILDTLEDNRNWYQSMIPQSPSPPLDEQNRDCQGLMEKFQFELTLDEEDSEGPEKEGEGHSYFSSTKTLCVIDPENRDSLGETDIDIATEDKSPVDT
In short: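 Live HEK293 cells with a modified cyclic nucleotide-gated (CNG) channel report intracellular cAMP via membrane-potential dye fluorescence (ex 535/em 590 nm). Endogenous PDE-IV was targeted. Compounds were tested at up to 22.9 uM final; RO 20-1724 100 uM served as control.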

[10] = target: Cytochrome P450 3A4 (Homo sapiens) (UniProt P08684); assay: qHTS Assay for Inhibitors and Substrates of Cytochrome P450 3A4 (AID 884); settings: recombinant CYP3A4, Luciferin-PPXE luminescence; series mostly up to 57.1 µM; also: nearly all actives have a fitted effect of over 50% in size; also: potency is read from the fitted curve at half-maximal effect
Cytochrome P450 3A4 (Homo sapiens), sequence (P08684 whole entry, looked up): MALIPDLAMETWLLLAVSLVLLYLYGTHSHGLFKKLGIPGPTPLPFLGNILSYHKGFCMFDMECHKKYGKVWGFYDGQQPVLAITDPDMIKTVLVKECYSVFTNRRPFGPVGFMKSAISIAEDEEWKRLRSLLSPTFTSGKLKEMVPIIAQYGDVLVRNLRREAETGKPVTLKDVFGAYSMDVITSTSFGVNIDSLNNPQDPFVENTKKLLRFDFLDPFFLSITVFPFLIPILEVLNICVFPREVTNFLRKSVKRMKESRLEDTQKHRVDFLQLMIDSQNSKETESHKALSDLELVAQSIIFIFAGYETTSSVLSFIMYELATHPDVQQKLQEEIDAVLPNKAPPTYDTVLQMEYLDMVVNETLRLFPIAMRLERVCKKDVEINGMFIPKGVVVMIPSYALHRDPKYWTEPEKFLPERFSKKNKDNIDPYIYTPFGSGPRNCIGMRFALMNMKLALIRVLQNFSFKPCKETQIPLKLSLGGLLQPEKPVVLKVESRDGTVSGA
In short: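 20 nM human CYP3A4 with 25 uM Luciferin-PPXE (at KM) in 200 mM KPO4, preincubated 10 min with compound; NADPH regeneration started a 60 min RT reaction. Luciferin detected by luminescence, normalized to 57 uM ketoconazole as full inhibition.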

[11] = target: Cytochrome P450 3A4 (Homo sapiens) (UniProt P08684); assay: qHTS Assay for Activators of Cytochrome P450 3A4 (AID 885); settings: recombinant CYP3A4, Luciferin-PPXE luminescence, 60 min; series mostly up to 57.1 µM; also: nearly all actives have a fitted effect of over 65% in size
In short: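 Quantitative HTS format: compounds preincubated with 20nM human CYP3A4 and Luciferin-PPXE substrate at KM, reaction started by NADPH regeneration, stopped after 60 min, luciferase luminescence read 20 min later.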

[12] = qHTS Assay for Lipid Storage Modulators (AID 1519; calls by dose curve); settings: Drosophila S3 cells, BODIPY lipid droplet/cell ratio, laser cytometry, cells loaded with oleic acid; for activity change, negative = inhibition: at 57.5 µM (top of the series)
In short: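 Cells seeded at 5,000 per well were treated with compounds over a concentration series and loaded with oleic acid (400 uM, as added). Lipid droplet fluorescence (488 nm excitation, 500-530 nm channel) was read by laser-scanning cytometry and normalized to 20 uM Triacsin C.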

[13] = target: Ubiquitin carboxyl-terminal hydrolase 1 (Homo sapiens) (UniProt O94782); assay: Inhibitors of USP1/UAF1: Pilot qHTS (AID 504865); settings: purified USP1/UAF1, Ub-rhodamine cleavage fluorescence; series mostly up to 54.9 µM; also: nearly all actives have a fitted effect of over 35% in size; also: potency is read from the fitted curve at half-maximal effect
Ubiquitin carboxyl-terminal hydrolase 1 (Homo sapiens), sequence (O94782 whole entry, looked up): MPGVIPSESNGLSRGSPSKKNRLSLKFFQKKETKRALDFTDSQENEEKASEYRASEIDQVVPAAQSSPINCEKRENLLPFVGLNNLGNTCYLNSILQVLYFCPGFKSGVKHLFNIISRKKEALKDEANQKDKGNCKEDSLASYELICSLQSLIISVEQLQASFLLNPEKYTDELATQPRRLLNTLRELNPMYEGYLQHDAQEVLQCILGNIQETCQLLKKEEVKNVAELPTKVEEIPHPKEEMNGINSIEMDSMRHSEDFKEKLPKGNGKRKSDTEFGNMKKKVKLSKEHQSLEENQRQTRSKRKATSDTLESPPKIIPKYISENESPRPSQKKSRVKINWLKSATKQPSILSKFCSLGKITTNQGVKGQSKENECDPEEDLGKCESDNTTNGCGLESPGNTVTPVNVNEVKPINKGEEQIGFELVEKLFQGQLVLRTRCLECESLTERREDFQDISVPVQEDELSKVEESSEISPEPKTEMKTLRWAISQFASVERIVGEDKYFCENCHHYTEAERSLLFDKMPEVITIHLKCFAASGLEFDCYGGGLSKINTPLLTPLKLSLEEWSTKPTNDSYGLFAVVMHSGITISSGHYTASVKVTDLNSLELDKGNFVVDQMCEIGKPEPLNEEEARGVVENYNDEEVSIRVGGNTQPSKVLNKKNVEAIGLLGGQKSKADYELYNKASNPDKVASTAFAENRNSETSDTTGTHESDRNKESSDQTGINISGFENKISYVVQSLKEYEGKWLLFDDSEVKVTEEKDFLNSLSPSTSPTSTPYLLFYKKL
In short: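 Enzyme-free wells gave the negative control, while test wells held 1nM USP1/UAF1 preincubated with compound for 15 min at room temperature. Ub-Rho at 150nM final started the reaction, and fluorescence at 480/540 nm was recorded kinetically.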

[14] = Primary qHTS for small molecule stabilizers of the endoplasmic reticulum resident proteome: Secreted ER Calcium Modulated Protein (SERCaMP) assay (AID 1508630); settings: SH-SY5Y GLuc-SERCaMP (Gaussia luciferase released on ER calcium loss) secretion, thapsigargin, luminescence; series mostly up to 38.4 µM; also: % is scaled to controls: 0 for no effect and ±100 for the full control effect
In short: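 GLuc-SERCaMP-expressing SH-SY5Y cells, pretreated 16 h with compound, are challenged with thapsigargin to empty ER calcium stores; after 4 h, coelenterazine is added directly to the medium and luminescence is imaged.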

[15] = Confirmation and Secondary Assay for Modulators of Hemoglobin Beta Chain Splicing at IVS2 654 locus (AID 910); settings: HeLa EGFP-654 splicing reporter, GFP fluorescence, 48 h; series mostly up to 38.3 µM;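 also: HeLa cells stably carrying EGFP split by mutant beta-globin IVS2-654 intron; % of control where 0% means no effect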
In short: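 HeLa cells stably expressing EGFP interrupted by β-globin IVS2-654 intron, seeded overnight in Opti-MEM/2% FCS, then treated 2 days at 37 °C. Restored splicing read as total peak GFP intensity per well by laser scanning cytometry (488 nm excitation, 500–520 nm emission); 500 nM antisense PNA as control.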

[16] = Confirmation and Secondary Assay for Modulators of Hemoglobin Beta Chain Splicing at IVS2 705 locus (AID 930); settings: HeLa EGFP-705 splicing reporter, GFP fluorescence, 48 h; series mostly up to 38.3 µM;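 also: HeLa cells stably expressing the EGFP-705 splicing reporter; GFP fluorescence per well restored by corrected splicing of the IVS2-705 intron in EGFP; % of control where 0% means no effect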
In short: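 Per-well GFP, captured at 1 x 8 µm resolution with 488 nm excitation, served as the read-out for HeLa EGFP-705 cells incubated 2 days with test compound versus DMSO.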

[17] = target: Cytochrome P450 2C19 (Homo sapiens) (UniProt P33261); assay: qHTS Assay for Inhibitors and Substrates of Cytochrome P450 2C19 (AID 899); settings: recombinant CYP2C19, luciferin-H EGE luminescence; series mostly up to 57.1 µM; also: potency is read from the fitted curve at half-maximal effect; nearly all actives have a fitted effect of over 60% in size
In short: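 Luminescent read-out of luciferin formed from Luciferin-H EGE (10uM, equal to KM). Enzyme 5nM in 50mM KPO4; compound added, 10 min at 37C, then NADPH regenerating system for 60 min at 37C. Full inhibition defined by 57uM ketoconazole.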

[18] = target: Cytochrome P450 2C9 (Homo sapiens) (UniProt P11712); assay: qHTS Assay for Inhibitors and Substrates of Cytochrome P450 2C9 (AID 883); settings: recombinant CYP2C9, luciferin-H luminescence, 60 min; series mostly up to 57.1 µM; also: potency is read from the fitted curve at half-maximal effect; nearly all actives have a fitted effect of over 60% in size
Cytochrome P450 2C9 (Homo sapiens), sequence (P11712 whole entry, looked up): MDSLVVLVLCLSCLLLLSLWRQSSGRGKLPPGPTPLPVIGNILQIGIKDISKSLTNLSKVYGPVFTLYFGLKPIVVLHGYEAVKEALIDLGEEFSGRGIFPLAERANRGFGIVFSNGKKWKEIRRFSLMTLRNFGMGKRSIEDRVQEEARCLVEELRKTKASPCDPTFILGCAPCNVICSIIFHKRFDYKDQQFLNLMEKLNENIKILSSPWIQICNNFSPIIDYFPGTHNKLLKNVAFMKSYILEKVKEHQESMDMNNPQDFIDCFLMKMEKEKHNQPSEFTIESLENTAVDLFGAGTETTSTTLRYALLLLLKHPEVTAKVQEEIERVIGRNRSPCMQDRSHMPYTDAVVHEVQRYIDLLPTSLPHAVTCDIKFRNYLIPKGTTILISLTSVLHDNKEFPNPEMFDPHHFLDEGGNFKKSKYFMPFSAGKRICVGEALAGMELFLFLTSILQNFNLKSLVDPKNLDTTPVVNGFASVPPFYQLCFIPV
In short: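 10nM CYP2C9 + 100uM Luciferin-H (=KM), 25mM KPO4; cpd 10 min 37C; NADPH regen, 60 min 37C; stop/detect with P450 Glo-Buffer 20 min; luminescence. Norm. to 57uM sulphaphenazole as full inhibition.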

[19] = qHTS Assay for Identification of Small Molecule Agonists for Hypoxia Response Element Signaling Pathway (AID 914; active = well fitted activation curve with a large enough effect in the signal ratio, with a control signal flat, not every such curve was filed as active; the % refers to the signal ratio; also: potency is read from the fitted curve at half-maximal effect); settings: ME-180 (cervical carcinoma) HRE-bla reporter, beta-lactamase ratio, CoCl2, 17 h; activation: stronger effect = higher value
In short: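 In Opti-MEM containing 0.5% dialyzed FBS and 10 mM HEPES, ME-180 HRE-bla cells received a compound titration and EC50 CoCl2. They were incubated 17 hours, then CCF4-loaded 2.5 hours at room temperature before ratio reading.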

[20] = target: Dual specificity protein kinase CLK4 (Homo sapiens) (UniProt Q9HAZ1); assay: qHTS Assay for Inhibitors of CDC-like Kinase 4 (ADP-FP Assay) (AID 1795); settings: Transcreener ADP fluorescence polarization; series mostly up to 50 µM; also: nearly all actives have a fitted effect of over 60% in size; also: potency is read from the fitted curve at half-maximal effect
Dual specificity protein kinase CLK4 (Homo sapiens), sequence (Q9HAZ1 whole entry, looked up): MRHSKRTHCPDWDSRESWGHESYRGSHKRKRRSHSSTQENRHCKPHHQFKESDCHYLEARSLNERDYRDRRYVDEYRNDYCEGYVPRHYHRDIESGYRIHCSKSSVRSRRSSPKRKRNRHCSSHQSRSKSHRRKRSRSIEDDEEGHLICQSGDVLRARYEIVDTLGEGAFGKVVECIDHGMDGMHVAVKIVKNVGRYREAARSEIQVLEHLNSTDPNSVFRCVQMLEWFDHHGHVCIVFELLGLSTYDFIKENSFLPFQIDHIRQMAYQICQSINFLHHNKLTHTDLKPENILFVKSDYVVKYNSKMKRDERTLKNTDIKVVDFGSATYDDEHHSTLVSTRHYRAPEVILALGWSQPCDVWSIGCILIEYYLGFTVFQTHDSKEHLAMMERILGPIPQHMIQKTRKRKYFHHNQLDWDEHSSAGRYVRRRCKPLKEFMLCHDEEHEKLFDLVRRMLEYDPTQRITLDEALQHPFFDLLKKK
In short: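 Kinase activity was followed as ADP output, converted from fluorescence polarization with a calibration curve. Reactions ran one hour at low ATP (1 uM) with RS peptide substrate.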

[21] = measured here: cell count channel max response
[22] = measured here: lipid channel max response

c1ncc(-c2ccoc2)c(NC2CC2)n1
22.6%: max response [12, 22]
active: Potency [3] 15.8 µM | Potency [10] 7.94 µM | Potency [13] 28.2 µM
21.6%: max response [12, 21]
inactive: Potency [1] > 11.4 µM | activity change, negative = inhibition [2] 16.6% | activity change, negative = inhibition [4] 5.32% | activity, negative = inhibition [5] 4.55% | Potency [6] > 46 µM | Potency [7] > 46 µM | outcome [8] | Potency [9] | Potency [11] | activity change, negative = inhibition [12] 3.62% | Potency [14]

CN(C)c1ccnc(-c2ccccc2C(F)(F)F)n1
active: Potency [3] 7.94 µM
inactive: Potency [1] > 11.4 µM | activity change, negative = inhibition [2] 24.2% | activity change, negative = inhibition [4] 6.88% | activity, negative = inhibition [5] 1.29% | Potency [6] > 46 µM | Potency [7] > 46 µM | outcome [8] | Potency [9] | Potency [10] | outcome [15] | outcome [16] | activity change, negative = inhibition [12] 5.14% | Potency [13] | Potency [14]
11.7%: max response [12, 21]
18.9%: max response [12, 22]

CN(Cc1ccco1)c1ncnc2ccc(-c3cccc(C#N)c3)cc12
2.39%: max response [12, 22]
-3.6%: max response [12, 21]
active: Potency [3] 0.501 µM | Potency [17] 6.31 µM
inactive: Potency [1] > 11.4 µM | activity change, negative = inhibition [2] 6.41% | activity change, negative = inhibition [4] 19.8% | activity, negative = inhibition [5] -5.78% | Potency [6] > 46 µM | Potency [7] > 46 µM | outcome [8] | Potency [9] | Potency [11] | outcome [15] | outcome [16] | activity change, negative = inhibition [12] 6.34% | Potency [13] | Potency [14]

O=c1c(-c2cc(F)cc(F)c2)nc2cnc(N3CCNCC3)nc2n1C1CC1
4.49%: max response [12, 21]
inactive: Potency [1] > 11.4 µM | Potency [6] > 9.22 µM | Potency [7] > 46 µM | outcome [8] | Potency [9] | Potency [11] | activity change, negative = inhibition [12] 2.24% | Potency [20] | Potency [14]
active: Potency [3] 3.16 µM | Potency [18] 0.158 µM | Potency [19] 2.51 µM
4.55%: max response [12, 22]

CNc1ncnc2ccc(-c3ccccc3C)cc12
active: Potency [20] 8.91 µM
-15.2%: max response [12, 22]
-12.3%: max response [12, 21]
inactive: Potency [1] > 11.4 µM | activity change, negative = inhibition [2] -4.22% | activity change, negative = inhibition [4] 3.06% | activity, negative = inhibition [5] -3.66% | Potency [6] > 46 µM | Potency [7] > 46 µM | outcome [8] | activity change, negative = inhibition [12] -7.2% | Potency [13] | Potency [14]

COc1cccc(Cn2c(=O)cnc3cnc(Oc4ccccc4)nc32)c1
3.98%: max response [12, 21]
3.52%: max response [12, 22]
inactive: Potency [1] > 11.4 µM | activity change, negative = inhibition [2] -13.9% | activity change, negative = inhibition [4] -0.253% | activity, negative = inhibition [5] -14.7% | Potency [6] > 9.22 µM | Potency [7] > 46 µM | outcome [8] | activity change, negative = inhibition [12] -0.165% | Potency [20] | Potency [13] | Potency [14]
